In PubChem BioAssay (EPA / NIEHS):
Inconclusive results are not listed. Activity calls are given as the source filed them. How the source made its calls, unless noted: active means hit-call score of the fitted dose curve at least 0.9, where 1 is the maximum; inactive means score below 0.9.

What was measured:
[1] = read-out: solute carrier (SLC22A1), SLC22A1 (gene 6580); experiment: LTEA_HepaRG_SLC22A1: Life Technologies and Expression Analysis (LTEA) Assay for solute carrier (SLC22A1) using HepaRG (AID 2283524); conditions: mRNA level, 48 h; actives raise or lower the signal;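 on AC50: differentiated human HepaRG liver cells in serum-free induction medium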
Outline: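 qRT-PCR readout (TaqMan, Fluidigm arrays) of SLC22A1 transcript, normalized to three housekeeping genes; bidirectional curve fit relative to 0.5% DMSO vehicle. Differentiated human HepaRG cells, 48 h chemical exposure, top concentration 100 uM, half-log steps, eight points.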

[2] = read-out: Pyruvate Dehydrogenase Kinase 4 (PDK4), PDK4 (gene 5166); experiment: LTEA_HepaRG_PDK4: Life Technologies and Expression Analysis (LTEA) Assay for Pyruvate Dehydrogenase Kinase 4 (PDK4) using HepaRG (AID 2283525); conditions: mRNA level, 48 h; actives raise or lower the signal
Outline: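 HepaRG (human liver line), 48 h chemical exposure, 8-pt half-log CRC top 100 uM, 0.5% DMSO vehicle, duplicates. Readout: TaqMan qRT-PCR of PDK4 mRNA, housekeeping-normalized; gain/loss fit relative to DMSO baseline.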

[3] = read-out: NAD(P)H dehydrogenase [quinone] 1 (NQO1), NQO1 (gene 1728); experiment: LTEA_HepaRG_NQO1: Life Technologies and Expression Analysis (LTEA) Assay for NAD(P)H dehydrogenase [quinone] 1 (NQO1) using HepaRG (AID 2283526); conditions: mRNA level, 48 h; actives raise or lower the signal
Outline: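 Transcript induction or suppression is quantified by qRT-PCR in human HepaRG liver cells dosed for 48 hours. Eight half-log concentrations topping at 100 uM are used, with 0.5% DMSO as vehicle and baseline.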

[4] = read-out: Signal transducer and activator of transcription 3 (Homo sapiens) (UniProt P40763); experiment: LTEA_HepaRG_STAT3: Life Technologies and Expression Analysis (LTEA) Assay for Signal transducer and activator of transcription (STAT3) using HepaRG (AID 2283529); conditions: mRNA level, 48 h; actives raise or lower the signal
Outline: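 HepaRG, 48 h exposure, 8-pt half-log series (top 100 uM), 0.5% DMSO vehicle, duplicates. Readout: STAT3 transcript by Fluidigm qRT-PCR, housekeeping-normalized; bidirectional fit vs DMSO baseline.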

[5] = read-out: solute carrier (SLCO1B1), SLCO1B1 (gene 10599); experiment: LTEA_HepaRG_SLCO1B1: Life Technologies and Expression Analysis (LTEA) Assay for solute carrier (SLCO1B1) using HepaRG (AID 2283530); conditions: mRNA level, 48 h; actives raise or lower the signal
Outline: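 HepaRG, serum-free induction medium, 48 h dosing, 8-pt half-log from 100 uM, 0.5% DMSO vehicle, duplicates. Readout: SLCO1B1 mRNA, qRT-PCR, ACTB/GAPDH/POLR2A normalization; up or down fit vs DMSO.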

[6] = read-out: sulfotransferase 2A1 (SULT2A1), SULT2A1 (gene 6822); experiment: LTEA_HepaRG_SULT2A1: Life Technologies and Expression Analysis (LTEA) Assay for sulfotransferase 2A1 (SULT2A1) using HepaRG (AID 2283531); conditions: mRNA level, 48 h; actives raise or lower the signal
Outline: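 Transcript levels of SULT2A1, quantified by qRT-PCR and normalized to three housekeeping genes, serve as the readout. Human HepaRG cultures receive test chemicals for 48 h at up to 100 uM in half-log steps, with 0.5% DMSO vehicle.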

[7] = read-out: Transforming Growth Factor (TGFA), TGFA (gene 7039); experiment: LTEA_HepaRG_TGFA: Life Technologies and Expression Analysis (LTEA) Assay for Transforming Growth Factor (TGFA) using HepaRG (AID 2283532); conditions: mRNA level, 48 h; actives raise or lower the signal
Outline: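 qRT-PCR read-out of TGFA transcript, normalized to three housekeeping genes, fitted bidirectionally against 0.5% DMSO baseline. Human HepaRG cultures received chemicals for 48 h at eight half-log concentrations, top 100 uM.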

[8] = read-out: Transforming Growth Factor (TGFB1), TGFB1 (gene 7040); experiment: LTEA_HepaRG_TGFB1: Life Technologies and Expression Analysis (LTEA) Assay for Transforming Growth Factor (TGFB1) Transporter using HepaRG (AID 2283533); conditions: mRNA level, 48 h; actives raise or lower the signal
Outline: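 HepaRG, 48 h post-plating, switched to serum-free induction medium; chemicals 100 uM top, half-log, 8 pts, 0.5% DMSO, dup; 48 h exposure; RNA → Fluidigm TaqMan qRT-PCR; norm ACTB/GAPDH/POLR2A; bidirectional fit vs DMSO.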

TIMP1, TIMP1 (gene 7076) = experiment: LTEA_HepaRG_TIMP1: Life Technologies and Expression Analysis (LTEA) Assay for TIMP1 using HepaRG (AID 2283534); conditions: mRNA level, 48 h; actives raise or lower the signal
Outline: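 Readout is TIMP1 mRNA level measured by qRT-PCR and normalized to three housekeeping genes. Human HepaRG cells were treated for 48 h in duplicate at eight concentrations up to 100 uM (0.5% DMSO); gain or loss fitted against DMSO.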

[9] = read-out: Tumor necrosis factor receptor 1 (TNFRSF1A), TNFRSF1A (gene 7132); experiment: LTEA_HepaRG_TNFRSF1A: Life Technologies and Expression Analysis (LTEA) Assay for Tumor necrosis factor receptor 1 (TNFRSF1A) using HepaRG (AID 2283535); conditions: mRNA level, 48 h; actives raise or lower the signal
Outline: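 Read-out is TNFRSF1A transcript level by TaqMan qRT-PCR, normalized to three housekeeping genes, scored as gain or loss of signal versus 0.5% DMSO. Human HepaRG cells received test chemicals for 48 h at up to 100 uM (half-log series).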

[10] = read-out: Cellular tumor antigen p53 (Homo sapiens) (UniProt P04637); experiment: LTEA_HepaRG_TP53: Life Technologies and Expression Analysis (LTEA) Assay for Tumor Protein P53 (TP53) using HepaRG (AID 2283537); conditions: mRNA level, 48 h; actives raise or lower the signal
Outline: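 TP53 transcript measured by qRT-PCR, normalized to three housekeeping genes, after 48 h treatment of human HepaRG cultures with chemicals from 100 uM downward in half-log steps (0.5% DMSO vehicle, serum-free induction medium). Up- or down-regulation fitted against DMSO.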

[11] = read-out: UDP glucuronosyltransferase (UGT1A1), UGT1A1 (gene 54658); experiment: LTEA_HepaRG_UGT1A1: Life Technologies and Expression Analysis (LTEA) Assay for UDP glucuronosyltransferase (UGT1A1) using HepaRG (AID 2283538); conditions: mRNA level, 48 h; actives raise or lower the signal
Outline: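 Cells are plated, cultured 48 h, switched to serum-free induction medium, then dosed 48 h at eight concentrations (max 100 uM, 0.5% DMSO). RNA is isolated and UGT1A1 expression measured by qRT-PCR; changes versus DMSO are fitted in both directions.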

[12] = read-out: UDP glucuronosyltransferase (UGT1A6), UGT1A6 (gene 54578); experiment: LTEA_HepaRG_UGT1A6: Life Technologies and Expression Analysis (LTEA) Assay for UDP glucuronosyltransferase (UGT1A6) using HepaRG (AID 2283539); conditions: mRNA level, 48 h; actives raise or lower the signal
Outline: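 HepaRG, 48 h post-plating switch to serum-free induction medium; chemical 48 h, 100 uM top, half-log x8, duplicate, 0.5% DMSO. Phenobarbital 1mM induction control. UGT1A6 mRNA by TaqMan qRT-PCR; gain/loss fit vs DMSO.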

[13] = read-out: X-box binding protein 1 (XBP1), XBP1 (gene 7494); experiment: LTEA_HepaRG_XBP1: Life Technologies and Expression Analysis (LTEA) Assay for X-box binding protein 1 (XBP1) using HepaRG (AID 2283540); conditions: mRNA level, 48 h; actives raise or lower the signal
Outline: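 Transcript levels of XBP1, measured by qRT-PCR and normalised to three housekeeping genes, were fitted bidirectionally relative to 0.5% DMSO controls. Human HepaRG cells received eight-point half-log dilutions from 100 uM for 48 h.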

[14] = LTEA_HepaRG_LDH_cytotoxicity: Cytotoxicity Assessment in the Life Technologies and Expression Analysis (LTEA) Assay (AID 2283563; active means hit-call score of the fitted dose curve at least 0.9, where 1 is the maximum;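 on AC50: LDH activity released into spent culture medium as a marker of cell death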)
Outline: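 Cells were thawed and plated for 48 h. Medium was then replaced with serum-free induction medium. Chemicals (8 half-log points, maximum 100 uM, 0.5% DMSO) were added in duplicate for 48 h, after which spent medium was assayed for LDH.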

[15] = TOX21_p53_BLA_p2_viability: Viability Assessment in the Tox21 HCT-116 p53 Agonism Beta-lactamase Assay, Phase 2 (AID 2283591; active means hit-call score of the fitted dose curve at least 0.9, where 1 is the maximum;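 further: compound exposure lasted 16 h at 37 °C; actives lower the ATP signal meaning cytotoxicity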)
Outline: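 HCT116 p53-bla cells, 4000/well, dosed after 5 h plating (217-fold dilution of DMSO stocks) and incubated 16 h at 37C. Viability taken as cellular ATP by CellTiter-Glo luminescence after 30 min RT; signal loss marks cytotoxicity.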

[16] = read-out: Nuclear factor erythroid 2-related factor 2 (Homo sapiens) (UniProt Q16236); experiment: LTEA_HepaRG_NFE2L2: Life Technologies and Expression Analysis (LTEA) Assay for Nuclear factor erythroid 2-related factor 2 (NFE2L2) Transcription Factor using HepaRG (AID 2283527); conditions: mRNA level, 48 h; actives raise or lower the signal
Outline: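 HepaRG, 48 h dosing, 8-pt half-log series from 100 uM in 0.5% DMSO, duplicates. Read-out: NFE2L2 mRNA by qRT-PCR (ACTB/GAPDH/POLR2A normalization). Bidirectional curve fit vs DMSO baseline.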

[17] = read-out: Thyroid Hormone Responsive (THRSP), THRSP (gene 7069); experiment: LTEA_HepaRG_THRSP: Life Technologies and Expression Analysis (LTEA) Assay for Thyroid Hormone Responsive (THRSP) using HepaRG (AID 2283536); conditions: mRNA level, 48 h; actives raise or lower the signal
Outline: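 qRT-PCR read-out (Fluidigm TaqMan), housekeeping-normalized (ACTB/GAPDH/POLR2A). HepaRG, 48 h chemical exposure, 8-pt half-log series from 100 uM in 0.5% DMSO, duplicates. Bidirectional curve fit vs 0.5% DMSO baseline.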

[18] = ATG_XTT_Cytotoxicity: Cytotoxicity Assessment in the Attagene TRANS-FACTORIAL HepG2 Assay (AID 2283584; active means hit-call score of the fitted dose curve at least 0.9, where 1 is the maximum)
Outline: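 Cells: human HepG2, transiently transfected with MRTU reporter constructs. Exposure 24 h. Readout: XTT, cell number. Baseline/neg ctrl DMSO; loss-of-signal scored.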

Measured: AC50

Cellular tumor antigen p53 (Homo sapiens), sequence (P04637 whole entry, looked up): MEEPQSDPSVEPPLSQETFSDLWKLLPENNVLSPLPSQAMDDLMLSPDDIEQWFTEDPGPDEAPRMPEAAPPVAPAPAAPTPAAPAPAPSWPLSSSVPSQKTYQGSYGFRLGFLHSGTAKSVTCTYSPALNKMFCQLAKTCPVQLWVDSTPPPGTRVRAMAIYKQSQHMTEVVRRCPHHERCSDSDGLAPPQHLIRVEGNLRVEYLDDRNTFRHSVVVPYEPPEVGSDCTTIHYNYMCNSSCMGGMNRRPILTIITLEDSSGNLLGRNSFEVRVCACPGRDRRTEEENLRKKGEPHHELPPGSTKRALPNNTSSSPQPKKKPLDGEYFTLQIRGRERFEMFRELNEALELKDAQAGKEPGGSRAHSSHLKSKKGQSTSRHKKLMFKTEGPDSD
Nuclear factor erythroid 2-related factor 2 (Homo sapiens), sequence (Q16236 whole entry, looked up): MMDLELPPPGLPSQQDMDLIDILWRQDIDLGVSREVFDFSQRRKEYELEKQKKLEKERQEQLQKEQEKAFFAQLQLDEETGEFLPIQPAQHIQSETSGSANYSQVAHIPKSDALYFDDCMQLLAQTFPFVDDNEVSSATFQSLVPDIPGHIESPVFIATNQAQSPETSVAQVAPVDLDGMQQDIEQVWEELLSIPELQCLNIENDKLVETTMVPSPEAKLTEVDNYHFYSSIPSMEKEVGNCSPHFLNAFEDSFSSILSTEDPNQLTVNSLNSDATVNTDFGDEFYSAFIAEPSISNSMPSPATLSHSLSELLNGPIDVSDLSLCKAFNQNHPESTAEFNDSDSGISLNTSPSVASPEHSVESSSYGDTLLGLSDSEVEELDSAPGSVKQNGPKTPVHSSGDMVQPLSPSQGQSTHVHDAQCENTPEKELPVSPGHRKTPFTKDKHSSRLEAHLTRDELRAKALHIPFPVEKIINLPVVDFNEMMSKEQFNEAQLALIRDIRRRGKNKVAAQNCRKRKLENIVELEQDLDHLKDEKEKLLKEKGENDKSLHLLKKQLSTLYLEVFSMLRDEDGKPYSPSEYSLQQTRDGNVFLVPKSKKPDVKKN
Signal transducer and activator of transcription 3 (Homo sapiens), sequence (P40763 whole entry, looked up): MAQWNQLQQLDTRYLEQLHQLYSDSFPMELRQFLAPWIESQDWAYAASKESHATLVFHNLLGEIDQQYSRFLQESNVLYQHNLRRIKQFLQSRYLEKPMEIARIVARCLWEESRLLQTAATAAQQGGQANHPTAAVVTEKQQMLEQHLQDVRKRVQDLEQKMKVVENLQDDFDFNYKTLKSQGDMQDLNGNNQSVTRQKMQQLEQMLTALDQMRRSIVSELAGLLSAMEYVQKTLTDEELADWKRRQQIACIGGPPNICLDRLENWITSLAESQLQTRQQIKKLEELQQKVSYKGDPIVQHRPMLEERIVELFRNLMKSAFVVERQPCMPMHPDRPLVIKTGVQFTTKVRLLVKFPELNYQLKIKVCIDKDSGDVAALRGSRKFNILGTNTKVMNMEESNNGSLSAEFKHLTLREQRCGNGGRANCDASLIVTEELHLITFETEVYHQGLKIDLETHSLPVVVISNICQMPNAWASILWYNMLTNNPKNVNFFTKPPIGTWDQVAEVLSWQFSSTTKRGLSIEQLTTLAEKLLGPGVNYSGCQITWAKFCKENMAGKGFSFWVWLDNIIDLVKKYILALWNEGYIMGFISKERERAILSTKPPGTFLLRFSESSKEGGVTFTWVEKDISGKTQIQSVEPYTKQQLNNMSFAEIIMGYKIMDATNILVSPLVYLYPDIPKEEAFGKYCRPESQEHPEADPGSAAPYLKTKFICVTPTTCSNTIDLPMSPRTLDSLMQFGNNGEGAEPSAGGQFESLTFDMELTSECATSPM

CN(C)C(=O)NC1(c2ccccc2)CCN(CCC[C@]2(c3ccc(Cl)c(Cl)c3)CCCN(C(=O)c3ccccc3)C2)CC1
inactive: [4] | [7] | TIMP1, TIMP1 (gene 7076) | [9] | [10] | [15]
active: [1] 23.8 µM | [2] 19.2 µM | [3] 21.7 µM | [5] 19.5 µM | [6] 19.4 µM | [8] 9.26 µM | [11] 22 µM | [12] 22 µM | [13] 12.5 µM | [14] 19.1 µM

Cc1cc(SC2=C(O)C[C@@](CCc3ccc(N)cc3)(C(C)C)OC2=O)c(C(C)(C)C)cc1CO
active: [1] 7.05 µM | [2] 13.5 µM | [6] 9.92 µM | [11] 1.38 µM
not listed: [5] | [18]
inactive: all other assays above

CS(=O)(=O)c1ccc([C@@H](C[C@H]2CCC(=O)C2)C(=O)Nc2cnccn2)cc1Cl
inactive: [6] | TIMP1, TIMP1 (gene 7076) | [11] | [12] | [18] | [15]
active: [1] 2.77 µM | [2] 0.913 µM | [3] 17.9 µM | [16] 0.738 µM | [4] 50 µM | [7] 0.938 µM | [8] 1.22 µM | [9] 14.8 µM | [17] 27.2 µM | [10] 1.09 µM | [13] 1.33 µM

CCCCC(CC)COP(=O)(OCC(CC)CCCC)OCC(CC)CCCC (centres undefined)
active: [11] 13.3 µM
not listed: [5] | [14]
inactive: all other assays above

OCC(CO)n1cnc(-c2ccc(F)cc2)c1-c1ccnc(Oc2ccccc2)n1
active: [16] 33.8 µM | [11] 24.9 µM
not listed: [5] | [14] | [17] | [18]
inactive: all other assays above

CC(C)COC(=O)CCCCC(=O)OCC(C)C
not listed: [5] | [10] | [15] | [17]
inactive: all other assays above

CCCCC(CC)CO (centres undefined)
not listed: [3] | [15]
inactive: all other assays above
